TEAD-YAP inh = TEAD-YAP interaction inhibition. HEK-TIYL cells, TEAD-Gal4/YAP UAS-luciferase luminescence. inhibition, % at 9.12 µM. hit rate 1.4% among 640,000. AID 1259422; in the data active = inhibition above about 32%;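 also: 0% = median of test compound wells and 100% = reference inhibitor wells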
MITF primary = blocks human microphthalmia-associated transcription factor | O75030 | AlphaScreen MITF homodimerization, bead proximity signal | inhibition, % at 2.6 µM | hit rate 0.91% among 650,000; in the data active = inhibition above about 50%;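 also: 0% = vehicle wells with protein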
Target sequence (O75030 whole entry, looked up): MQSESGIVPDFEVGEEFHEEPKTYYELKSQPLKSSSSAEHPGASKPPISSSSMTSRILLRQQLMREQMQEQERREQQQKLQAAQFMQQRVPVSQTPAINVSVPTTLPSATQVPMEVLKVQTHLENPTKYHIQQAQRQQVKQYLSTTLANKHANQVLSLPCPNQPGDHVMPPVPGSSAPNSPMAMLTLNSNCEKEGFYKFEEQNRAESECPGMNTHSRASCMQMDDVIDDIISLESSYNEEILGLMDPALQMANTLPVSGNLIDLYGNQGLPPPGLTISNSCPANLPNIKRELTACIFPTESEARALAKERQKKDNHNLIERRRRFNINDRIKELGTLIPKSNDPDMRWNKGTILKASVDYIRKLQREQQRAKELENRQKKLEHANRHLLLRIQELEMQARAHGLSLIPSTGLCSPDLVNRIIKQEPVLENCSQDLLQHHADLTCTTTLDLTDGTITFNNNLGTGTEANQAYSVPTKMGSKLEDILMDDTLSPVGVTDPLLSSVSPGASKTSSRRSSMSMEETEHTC
FBW7 activator = activators of human E3 ligase FBW7; normalized activity (activation), % at 26.1 µM; hit rate 0.13% among 650,000; AlphaScreen FBW7–phospho-cyclin E peptide binding, activator screen; Q969H0; in the data active = normalized activity above about 1.9%;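 also: purified mutant Fbw7 with reduced substrate affinity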
GPR151 ag = human GPR151 activation; Q8TDV0; PathHunter beta-arrestin GPR151 cells, luminescence; activation, % at 11.2 µM; hit rate 1% among 650,000; AID 1508602; in the data active = activation above about 4.9%;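 also: 0% = median of compound wells and 100% = cells with positive control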
GPR151 confirm = confirmation of human GPR151 activators; activation, % at 11.2 µM; GPR151 PathHunter beta-arrestin cells, luminescence, 90 min; % of EA-reagent control over plate median; AID 1508609; 6,700 tested, under 10 active; shares compounds with GPR151 ag;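 active = mean percent activation across replicates above the confirmation screen cutoff of 4.91%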
GPR119 counter = GPR119 activation, counter-screen for GPR151 activators; shares compounds with GPR151 ag; GPR119 PathHunter beta-arrestin cells, luminescence, 90 min; 0 = compound-well median, 100 = enzyme-acceptor control; activation, % at 11.2 µM; hit rate 0.3% among 6,700; AID 1508611;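 active = mean percent activation in the counterscreen above 29.09%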;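 also: counterscreen on off-target GPR119 to flag nonselective hits from the GPR151 activator screen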
The depositor's hits bear a star; . = not tested or not shown; ! = a repeat was not active. This is a sample that favours compounds with a hit; in the whole collection about 3.5% have one here.

SMILES	TEAD-YAP inh	MITF primary	FBW7 activator	GPR151 ag	GPR151 confirm	GPR119 counter
CCOC(=O)C1=C(C)N=c2s/c(=C\c3ccc(Cl)cc3Cl)c(=O)n2C1c1ccc(N(C)C)cc1 (stereo not drawn)	3	2	0	0	.	.
CCOC(=O)c1c(NC(=O)CSc2nnc(-c3ccco3)o2)sc(C)c1C	5	25	0	5.1*	0	-6
CN1CCCN(c2cc(-c3ccc(OC4CCCCO4)cc3)ncn2)CC1 (stereo not drawn)	4	21	0	0	.	.
CCCCC[C@H](O)/C=C/[C@H]1C=CC(=O)[C@@H]1CCCCCCC(=O)OCC	.	0	.	4.9*	1	3
COc1ccc(-c2cn3nc(N4CCCC(C(=O)O)C4)sc3n2)cc1 (stereo not drawn)	-4	42	0	0	.	.
CCc1ccc2[nH]c3nc(N/N=C/c4cccc(O)c4)nnc3c2c1	-8	16	0	6.7*	-1	2
CCC(C)c1ccc(NC(=O)CN(C)CC(=O)Nc2cccc(OC)c2)cc1 (stereo not drawn)	-1	33	0	6.1*	1	-3
CCOc1ccc(-c2ncccc2O)cc1	-37	18	0	0	.	.
COc1cc(CO)cc(Cl)c1OCc1ccccc1F	3	3	0	-1	.	.
CCCOc1ccccc1/C=C1\SC(N)=NC1=O	7	4	0	0	.	.
COCc1cc(C)nc2sc3c(=O)n(-c4ccc(C(C)=O)cc4)nnc3c12	-3	0	0	5.5*	0	5
COc1ccc(C2CC(=O)C3=C(C2)NC(C)=C(C(=O)OC(C)C)C3c2ccccc2OC)cc1OC (stereo not drawn)	1	14	1	-1	.	.
CCN(CC(=O)Nc1ccc(C(N)=O)cc1)S(=O)(=O)c1ccc(Br)cc1	6	13	0	0	.	.
CCC(=O)c1ccccc1OCCN1CCN(C)CC1	7	13	0	-1	.	.
O=c1nc(N/N=C/c2ccccc2Cl)cn[nH]1	18	2	0	-6	.	.
COCCNC(=O)c1ccc(/C=C2\Oc3ccccc3N(C)C2=O)cc1	-5	-20	1	11*	-1	12
O=C(CCN1C(=O)c2ccccc2C1=O)Nc1cc([N+](=O)[O-])ccc1O	3	-14	0	5.8*	0	10
Nc1ccc(C(=O)Nc2ccc(Oc3cccc(Oc4ccc(NC(=O)c5ccc(N)cc5)cc4)c3)cc2)cc1	0	7	0	6.1*	-1	-14
O=C(CN1CCCc2ccccc21)Nc1ccc(Br)cc1	-3	4	0	12*	0	5
O=C(Nc1c2c(nn1-c1ccc(Cl)cc1)CSC2)c1ccc(Cl)cc1	-15	8	0	7.7*	-1	-13
Cc1cccc(-n2ccnc2SCC(=O)Nc2ccc(F)cc2F)c1C	-5	-4	0	9.3*	0	-4
Cc1ccc(/C(N)=N/OC(=O)c2cccc3ccccc23)cc1	5	-4	0	0	.	.
Cc1cccc(-n2ncc3c(Nc4ccc(C)cc4C)ncnc32)c1	-27	8	0	0	.	.
O=C1c2ccccc2NC2(C(=O)N(Cc3cccc4ccccc34)c3ccccc32)N1c1ccccc1 (stereo not drawn)	25	4	0	7.0*	-1	-2
CC(NC(=O)CCl)c1ccc(F)cc1F (stereo not drawn)	17	3	0	5.2*	1	-1
O=C(CN1CCN(CC(=O)Nc2ccccc2F)CC1)Nc1cccc(F)c1	10	13	1	6.2*	1	3
O=C(c1cc(COc2ccc3ncccc3c2)on1)N1CCCC(O)C1 (stereo not drawn)	10	5	0	0	.	.
CCCCOC(=O)c1cccc(NC(=O)COc2c(C)cccc2C)c1	-28	-3	0	2	.	.
O=C(CSCC(=O)N1CCCCC1)Nc1nc(-c2ccc(Cl)s2)cs1	-24	1	0	6.1*	0	7
Cc1ccc(-c2nnc(SCC(=O)Nc3ccccc3N3CCOCC3)o2)cc1	-6	12	0	5.1*	0	2
